Bioassay records (PubChem)
Sampled rows, rich in hits. Any-hit rate of the full collection: about 2.9%.
TSHR antag – Antagonists of the Thyroid Stimulating Hormone Receptor: HTS campaign | Thyrotropin receptor (Homo sapiens), P16473 | TSHR-expressing cells, TSH-stimulated cAMP HTRF, 2 h; hits give low values | activity change, negative = inhibition, % at 11.5 µM | 330,000 tested, 0.2% active | AID 504810, 2011;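 active means activity change below a set negative limit, meaning inhibition stronger than a set level, cut at about -70% in these data; inconclusive means activity change between two set negative limits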; further: on the % scale 0 is the no-effect control and ±100 the full control effect
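TSHR-expressing cells, 200/well, pre-treated with compound, then stimulated with EC80 TSH (4nM final) for 2 hours at 37 deg C. cAMP measured by competitive HTRF: anti-cAMP cryptate antibody in lysis buffer plus cAMP-d2, read after 30 minutes at room temperature.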
D3 ag – qHTS of D3 Dopamine Receptor Agonist: qHTS. D(3) dopamine receptor (Homo sapiens), P35462. AID 652048, 2013. 410,000 tested, 0.58% active. max activation, %. D3R DiscoveRx beta-arrestin cells, luminescence, 90 min; in the data active means max activation above about 30%; further: 0% is about no effect
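Agonist-mode cell screen: cells plated at 1500/well and incubated overnight at 37 °C, then exposed to library compounds for 90 min at 37 °C. Detection reagent was added for 30–60 min at room temperature, and luminescence was read.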
B2AR arrestin – qHTS assay of beta-arrestin-biased ligands of beta2-adrenergic receptor. Beta-2 adrenergic receptor (Homo sapiens), P07550. beta-arrestin recruitment to beta2AR, cell-based reporter. Potency, µM (series often up to 46.1 µM), without a hit: at the top dose activation, usual class: activators. 330,000 tested, 0.02% active; active means well fitted activation curve with a large enough effect; inconclusive means small, poorly fitted or top-dose-only effect;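 further: potency means the concentration at half of the fitted maximal effect; 0% = DMSO controls and full agonism = EC100 isoproterenol or metaproterenol; nearly all actives have a fitted effect of over 65% in size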
Target sequence (P07550 whole entry, looked up): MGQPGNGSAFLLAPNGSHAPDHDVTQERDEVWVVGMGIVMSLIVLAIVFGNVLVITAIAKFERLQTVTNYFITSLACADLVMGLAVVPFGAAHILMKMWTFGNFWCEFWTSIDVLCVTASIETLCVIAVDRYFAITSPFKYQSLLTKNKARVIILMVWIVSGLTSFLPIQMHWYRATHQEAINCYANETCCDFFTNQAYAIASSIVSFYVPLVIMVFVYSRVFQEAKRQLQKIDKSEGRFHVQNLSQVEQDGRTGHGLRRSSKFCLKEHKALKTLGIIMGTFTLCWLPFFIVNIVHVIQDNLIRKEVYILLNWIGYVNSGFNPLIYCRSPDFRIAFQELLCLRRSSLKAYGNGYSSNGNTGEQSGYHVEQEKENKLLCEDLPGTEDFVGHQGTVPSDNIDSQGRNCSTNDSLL
D3 antag – qHTS of D3 Dopamine Receptor Antagonist: qHTS | D3R cells, DiscoveRx beta-arrestin luminescence, antagonist mode; hits give low values | D(3) dopamine receptor (Homo sapiens), P35462 | max response, negative = inhibition, % | AID 652054, 2013 | 360,000 tested, 2.5% active; in the data active means max response below about -50%; inconclusive means no clear call, values can overlap the other calls; further: on the % scale 0 is the no-effect control and ±100 the full control effect
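Cells plated overnight at 1500 cells/well, then exposed to library compounds with dopamine controls for 90 minutes at 37 degrees C. DiscoveRx reagent added for 30–60 minutes at room temperature; luminescence read, quantitative HTS format.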
* hit, by the source's call; ? = inconclusive; · = not tested or not shown.

SMILES	TSHR antag	D3 ag	B2AR arrestin	D3 antag
CC1=NN(C(N)=S)C(=O)C1N=Nc1ccccc1[N+](=O)[O-] (stereo not given)	·	11	·	7
Cc1ccccc1-c1nc(CN2CCC(C(=O)NCCCN3CCCC3)CC2)c(C)o1	1	-3	-1%	-57*
CCOC(=O)c1sc(N2C(=O)c3oc4ccc(C)cc4c(=O)c3C2c2ccccc2F)nc1C (stereo not given)	·	-11	·	·
Cc1ccc(S(=O)(=O)c2nnn3c2nc(NC(C)C)c2sccc23)cc1	·	-10	·	·
CC(=O)Nc1cccc(-c2cc(N3CCN(CCO)CC3)n3nccc3n2)c1	·	37*	·	-15
O=C(CCNC(=O)c1ccc(Cl)cc1)NCC(c1ccco1)N1CCCCC1 (stereo not given)	18	-1	0%	0
CCOC(=O)C1=C(Cn2cnc3ccccc32)NC(=O)NC1c1cc(C)ccc1C (stereo not given)	2	34*	0%	19
Cc1nn(C(C)C)c(C)c1CN1CCC(C(=O)Nc2cccc(-c3cccc(F)c3)c2)CC1	4	-19	-1%	-53*
CCCCCn1cc2c(c1-c1ccc(Br)cc1)c(=O)n(C)c(=O)n2C	·	10	·	·
CN1CCc2c(sc(NC(=O)Cc3ccccc3)c2C(N)=O)C1	16	-8	0%	-27
O=C(c1ccc(Cl)c(S(=O)(=O)NCc2ccccc2)c1)N1CCN(c2ccccn2)CC1	6	16	0%	-71*
CCCc1cc(=O)oc2c3c(cc(OCC(=O)NCCN4CCOCC4)c12)OC(C)(C)CC3	-9	-48	-1%	-56*
Clc1cc2cccnc2c2ncccc12	-27	2	0%	-6
O=C(NC(C(=O)c1ccccc1)N1CCOCC1)c1ccccc1 (stereo not given)	-6	-1	0%	-3
Cc1ccccc1C(=O)Nc1nc2nc(C)c(C)c(=O)n2[nH]1	·	-14	·	·
COc1ccccc1C(=O)NC(CCSC)C(=O)NCC(c1ccco1)N(C)C (stereo not given)	-8	-6	0%	-67*
CCc1ccc(N(CC)C(=O)c2ccc3c(=O)n4c(nc3c2)CCCCC4)cc1	·	2	·	·
C[C@@H]1CCN(C(=O)[C@H](CCCN=C(N)N)NS(=O)(=O)c2cccc3c2NC[C@H](C)C3)[C@@H](C(=O)O)C1	·	95*	·	·
Cc1ccc(/C=N\NC(=O)c2csnn2)cc1	4	-10	0%	-53*
Cn1c(CN2CCN(CCO)CC2)c(C#N)c2ccccc21	-1	0	0%	3
c1ccc(OCCNc2ccn3nc(-c4ccco4)cc3n2)cc1	·	5	·	23
CCCNC(=O)CSc1nc2nc(C)c(Cc3ccccc3Cl)c(C)n2n1	·	8	·	·
Cc1ccc(CN2CCN(Cc3cccc(-n4cccn4)c3)CC2CCO)cc1 (stereo not given)	4	-16	0%	-53*
COc1ccc(C[C@H]2CN3C(=NC[C@@H]3C(C)C)N2CCNC(=O)CCC2CCCCC2)cc1	2	-64	1%	?
Cc1nc2ccn(Cc3ccco3)c(=O)c2cc1C(=O)Nc1ccc(F)cc1	·	-1	·	·
SMILES	TSHR antag	D3 ag	B2AR arrestin	D3 antag
CC1c2ccccc2CN1NC(=O)c1ccc(Cl)c(S(N)(=O)=O)c1 (stereo not given)	·	51*	·	·
O=C(/C=C/NNC(=O)c1ccc(Br)cc1)c1ccccc1	-4	-17	-1%	-5
CCN1CCN(c2cc(C)c3cc(NC(=O)c4cncc(Br)c4)ccc3n2)CC1	34	-11	-1%	-69*
CNS(=O)(=O)c1cccc(C(=O)Nc2cccnc2)c1	3	-23	-1%	-57*
CC(C)NC(=O)NC(=O)COC(=O)c1c2c(nc3ccccc13)CCC2	0	36*	0%	83
O=C(O)C(Cc1cc(I)c(O)c(I)c1)c1ccccc1 (stereo not given)	·	-12	·	·
Cc1c(C(=O)N(Cc2ccc(N(C)C)cc2)Cc2ccco2)oc2cc(Br)ccc12	·	-16	·	·
Cc1oc(-c2cccc(Cl)c2)nc1CS(=O)(=O)CC(=O)NCc1ccccc1Cl	·	-5	·	·
CCC1CCCCN1CCCNC(=O)c1c(C)oc2ncn(CC(C)C)c(=O)c12 (stereo not given)	·	-6	·	·
O=C(Nc1cccc(Cl)c1)NC1CC2CCC(C1)N2Cc1cccs1 (stereo not given)	-2	0	-1%	-98*
CC(C)C[C@H]1CN([C@@H](Cc2ccc(O)cc2)CN2CCCC2CN2C(=S)NC[C@@H]2Cc2ccccc2)C(=S)N1CC1CCCCC1 (stereo not given in full)	·	-13	·	-51*
CCOCCCn1c(SCC(=O)Nc2ccccc2OC)nc2c(oc3ccccc32)c1=O	·	6	·	·
COc1ccc(-c2cc(=O)c3c(OC)c(OC)c(OC)c(OC)c3o2)cc1OC	-21	40*	0%	41
CCCc1nc2c(s1)CCc1onc(-c3cccc([N+](=O)[O-])c3)c1-2	-16	34*	0%	49
Cc1ccc(CCNC(=O)c2cc3sccc3n2Cc2ccc(Cl)cc2)cc1	·	-26	·	·
C[C@@H](CN1CCC[C@H]1CN1C(N)=NC[C@@H]1Cc1ccccc1)N1C[C@@H](Cc2ccccc2)N(CCc2ccc(Cl)c(Cl)c2)C1=N	-13	-48	0%	-53*
c1ccc2c(OCCCCN3CCCC3)cccc2c1	6	-1	0%	?
Cc1ccc(-c2nc(N/N=C/c3ccccc3[N+](=O)[O-])c3ccccc3n2)cc1	3	45*	0%	35
CC(C)CNC(=S)NC1CC2CCCC(C1)N2Cc1cccs1 (stereo not given)	10	-29	1%	-76*
CCc1nc(NCc2ccc3c(c2)OCO3)c2oc3ccccc3c2n1	-16	-5	0%	-66*
CC(=O)Nc1ccc(NC(=O)c2nc(S(=O)(=O)Cc3cccc(C)c3)ncc2Cl)cc1	-34	-28	0%	-75*
CCC(=O)Nc1ccc(CC)cc1-c1nc2ccccc2n(Cc2ccccc2)c1=O	·	-13	·	·
O=C(Cc1cccc(NC(=O)C2CCCN(C(=O)CCc3ccccc3)C2)c1)Nc1ccc(C(=O)N2CCCCC2)cc1 (stereo not given)	·	-34	·	-52*
O=C(NC1CCN(Cc2ccccc2)CC1)c1cccc(S(=O)(=O)Nc2cc(C(F)(F)F)ccc2Cl)c1	-7	-10	-1%	?
CCOc1ccc(OCCOCCN2CCc3ccccc3C2)cc1	-3	-6	1%	-58*
SMILES	TSHR antag	D3 ag	B2AR arrestin	D3 antag
Cc1c(C(=O)c2ccc(Cl)c(Cl)c2)cnc2cc3c(cc12)OCO3	-16	2	-1%	-56*
O=[N+]([O-])c1ccc(/C=N/NC(=S)Nc2ccccc2F)o1	-12	6	1%	?
Cc1cccc2cc(COC(=O)c3cccnc3)c(=O)[nH]c12	4	8	-1%	-1
CC12CC3CC(C)(C1)CC(C(=O)N1CCCC1)(C3)C2	6	-1	3%	1
Cc1cccc(NC(=O)CCN2CCN(C/C=C/c3ccccc3)CC2)c1	22	7	0%	-64*
CC1=NN(C(N)=S)C(=O)C1N=Nc1ccccc1C (stereo not given)	-13	7	-1%	-89*
CC(C)Oc1ccc(OCCCN2CCCCCC2)cc1	6	-7	0%	-84*
